esBAF inh: blocks esBAF chromatin remodeling in mouse ES cells; 350,000 tested, 2% active; reporter increase, % at 12.5 µM; Bmi1-luciferase knock-in reporter, 24 h; 100% = twice the neutral-well signal; in the data active = activation above about 40%; inconclusive = no clear call, values can overlap the other calls;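 also: a rise in the Bmi1 reporter signal indicates esBAF inhibition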
HSF1 inh: HSF1 inhibition; NIH3T3-HGL HSE-luciferase, MG132-induced, luminescence 8 h; active compounds read low; activity change, negative = inhibition, % at 7.5 µM (by protocol); 300,000 tested, 0.77% active; AID 2098;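 active = more than half of replicate wells show activity change below -50%, luminescence cut by over half; inconclusive = some wells, but at most half, below -50%; inactive = no replicate well below -50%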;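 also: luciferase reports HSF-1 transcriptional activity via heat shock element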
Vif imaging: blocks HIV Vif function. HEK293T cells, Vif self-association by quenched fluorescence, imaging, 24 h. inhibition, % at 7.49 µM. 340,000 tested, 0.35% active; in the data active = inhibition above about 50%, passing the limit was not always enough; inconclusive = no clear call, values can overlap the other calls; inactive = below about 31%
HSF-1 act: increases HSF-1 driven luciferase reporter signal | NIH3T3-HGL HSF-1 luciferase reporter, MG132, 8 h; 100% = twice DMSO control signal | activation, % at 9 µM | 300,000 tested, 1.7% active;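 active = mean replicate activation of at least 50% with a set share of replicates each reaching 50%; inconclusive = only one of those two conditions met; inactive = mean below 50% and too few replicates reaching it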
Of the large screens only hits and unclear results are named; the others gave an inactive call. Only some compounds are listed: those with a hit (about 3.4% of all), similar ones and a draw of the others.

COc1cccc(CN(C)C[C@@H]2OCc3cn(nn3)CCCC(=O)N([C@@H](C)CO)C[C@@H]2C)c1	none (no result: HSF1 inh, Vif imaging, HSF-1 act)
CCOC(=O)c1ccc2ncc(-c3ccccc3)nc2c1	HSF-1 act 62 (no result: esBAF inh)
COc1ccccc1-c1nnc(SCc2ccccn2)n1C	none
Cc1ccn2c(C(=O)N/N=C/c3ccc(Cl)cc3)c(C)nc2c1	none
C=CCn1cc(/C=N/N2C(=O)C3C4C=CC(C4)C3C2=O)c2ccccc21 (centres undefined)	none (no result: esBAF inh)
O=C(COc1ncnc2cc(Cl)ccc12)c1ccccc1	esBAF inh 71
CN(CC(=O)NCc1ccccc1)S(=O)(=O)c1cnc[nH]1	none (no result: HSF1 inh, HSF-1 act)
Cc1noc(C)c1S(=O)(=O)N(C)C[C@@H]1Oc2ccc(NC(=O)NC(C)C)cc2CC(=O)N([C@H](C)CO)C[C@@H]1C	none (no result: HSF1 inh, Vif imaging, HSF-1 act)
CC(C)(C)n1ncc2c(=O)n(CC(=O)Nc3ccc(Cl)cc3)cnc21	none
Cc1c(C(=O)NCc2ccoc2)oc2ccc3c(c12)C(=O)CC(C)(C)O3	esBAF inh 104
CCCNC(=O)C[C@H]1CC[C@H]2[C@@H](COC[C@@H](O)CN2C(=O)Nc2cccc(Cl)c2)O1	none (no result: HSF1 inh, Vif imaging, HSF-1 act)
CCOC(=O)CC(=O)CSc1nc(-c2cccnc2)ccc1C#N	esBAF inh inconclusive
Cc1ccc(CN2C(=O)C(C)Oc3ccccc32)cc1 (centres undefined)	none (no result: esBAF inh)
O=c1sc(N2CCN(c3ccccc3F)CC2)nc2ccsc12	esBAF inh 69
C[C@@H]1CCCCO[C@H](CN(C)CC2CCCCC2)[C@H](C)CN([C@H](C)CO)C(=O)c2cc(NS(=O)(=O)c3ccc(Cl)cc3)ccc2O1	none (no result: HSF1 inh, Vif imaging, HSF-1 act)
CC(C)(C)NC(=O)c1ccc(COc2ccccc2Br)o1	none
O=C(NCCSc1ccccc1)c1ccccc1F	esBAF inh 47
Cn1c(O)c(/C=C2\C=Nc3ccccc32)sc1=Nc1ccc(C(=O)O)cc1	none
O=C(N[C@@H]1CC[C@H](CCn2cc(C3(O)CCCC3)nn2)O[C@H]1CO)C1CC1	none (no result: HSF1 inh, Vif imaging, HSF-1 act)
Oc1ccc(Cl)cc1-c1cc(-c2ccccc2)n[nH]1	none
CCCCc1noc2c1/C(=N\O)CC(c1ccccc1)C2 (centres undefined)	esBAF inh 59
CC(=O)c1sc(NC(=O)Cc2c(F)cccc2Cl)nc1C	none
CCOc1cc(/C=C/c2nc3ccccc3c(=O)[nH]2)ccc1O	esBAF inh 71.0
COCC(=O)N(C)C[C@@H]1Oc2cc(-c3ccc(C#N)cc3)ccc2S(=O)(=O)N([C@@H](C)CO)C[C@H]1C	none (no result: HSF1 inh, Vif imaging, HSF-1 act)
O=C(Nc1ccccc1)C1=C[C@H](c2ccccc2)C[C@H](OCCCCO)O1	esBAF inh 51.1
Cc1ccc(-n2ncc3c(SCC(N)=O)ncnc32)cc1C	HSF-1 act 67
Cc1ccc(NC(=O)Nc2ccc3c(c2)N(C)C(=O)CS3)nc1	esBAF inh inconclusive
O=C(C[C@H]1C=C[C@@H](NC(=O)Nc2ccccc2F)[C@@H](CO)O1)NCc1ccc(Cl)cc1	none (no result: HSF1 inh, Vif imaging, HSF-1 act)
COc1ccccc1NC(=O)COc1ccccc1	none
CCC1=NN(C(=O)c2ccccc2O)C(O)(c2ccccc2)C1 (centres undefined)	esBAF inh 86.7
Cc1csc(NC(=O)CSc2ncnc3c2cnn3-c2ccccc2Cl)n1	Vif imaging 73
Cn1c(=O)[nH]c(=O)c2c1nc(N1CCN(c3cccc(Cl)c3)CC1)n2CCCc1ccccc1	none (no result: esBAF inh, Vif imaging)
CCCN1C[C@@H](C)[C@H](OC)CN(C)C(=O)c2ccc(NC(=O)c3ccccc3F)cc2OC[C@H]1C	none (no result: HSF1 inh, Vif imaging, HSF-1 act)
CCC(=O)N1[C@H](CO)[C@@H](c2ccccc2)[C@@H]1CN(C(C)C)S(C)(=O)=O	none (no result: HSF1 inh, Vif imaging, HSF-1 act)
O=C(CSc1nnnn1C1CCCC1)c1ccc2c(c1)OCCO2	esBAF inh 81
Cc1ncoc1C(=O)N1CCCC(C(=O)c2ccc(Oc3ccccc3)cc2)C1 (centres undefined)	Vif imaging 61 (no result: esBAF inh)
COc1ccccc1CNC(=O)c1ccc(NS(C)(=O)=O)cc1	none
O=C(OCC(=O)N1CCCC1)c1ccccc1O	none
Oc1ccc(CN2CCCc3ccccc32)c2cccnc12	HSF1 inh -68.6 (no result: esBAF inh)
COCCNc1oc(-c2ccc(Cl)cc2)nc1C#N	none (no result: esBAF inh)
O=C(O)c1ccc(/C=N/Nc2ncc(C(F)(F)F)cc2Cl)cc1	none (no result: esBAF inh)
CN(Cc1ccccc1)C(=O)c1cc(-c2ccc(Br)cc2)on1	HSF-1 act 62
Cc1ccc(C(=O)NC(N2CCCC2)C(Cl)(Cl)Cl)cc1 (centres undefined)	Vif imaging 56
CC(C)(C)C1C/C(=C/c2ccccn2)C(=O)/C(=C/c2ccccn2)C1 (centres undefined)	none
Clc1ccccc1-c1nnc2sc(-c3ccc4c(c3)OCO4)nn12	none
C/C(CC(=O)NCc1ccccc1Cl)=N/NC(=O)c1ccccn1	esBAF inh 44
CN1c2ccc(-c3cccc(C#N)c3)cc2[C@@H]2[C@@H](CCN2S(=O)(=O)c2ccccc2)[C@H]1CO	none (no result: HSF1 inh, Vif imaging, HSF-1 act)
COc1cccc(NC(=S)N/N=C2\CC3CCC2(C)C3(C)C)c1 (centres undefined)	esBAF inh 53.6
COc1ccccc1/C=C/C(=O)NCCC1=CCCCC1	none (no result: esBAF inh)
Cc1ccc(N2Cc3ccccc3OC(C)C2=O)cc1 (centres undefined)	HSF-1 act 55 (no result: Vif imaging)
CS(=O)(=O)Nc1ccc2c(c1)[C@H]1C[C@@H](CC(=O)NCc3ccc(Cl)cc3)O[C@@H](CO)[C@H]1O2	none (no result: HSF1 inh, Vif imaging, HSF-1 act)
CC(C)c1cn(CC[C@H]2CC[C@H](NS(=O)(=O)c3ccccc3)[C@@H](CO)O2)nn1	none (no result: HSF1 inh, Vif imaging, HSF-1 act)
COc1ccc(C(=O)Nc2ccc3c(c2)nc(CN2CCN(C(C)=O)CC2)n3C)cc1	none
COc1ccccc1CNC(=O)C1CCC(CNS(=O)(=O)c2cccs2)CC1 (centres undefined)	Vif imaging 55
O=C1C(Cl)=C(Nc2ccc3cn[nH]c3c2)C(=O)c2ccccc21	HSF1 inh -90
COc1cccc(CC(=O)N[C@@H](CCSC)c2nc3ccccc3[nH]2)c1	HSF1 inh -54 (no result: esBAF inh)
CCOC(=O)N1CCN(C(=O)c2ccc(CS(=O)(=O)c3c(Cl)cccc3Cl)o2)CC1	HSF1 inh -77
Cc1cccc(NC(=O)Nc2ccc(C)c(C)c2)n1	esBAF inh 48
CCc1cc2c(SCC#N)ncnc2s1	HSF-1 act 79.9 (no result: esBAF inh)
C[C@@H]1CN([C@H](C)CO)C(=O)c2cc(NC(=O)CCC(F)(F)F)ccc2O[C@@H](C)CCCCO[C@H]1CN(C)S(=O)(=O)c1cn(C)cn1	none (no result: HSF1 inh, Vif imaging, HSF-1 act)

Screening results from PubChem.
